This is a sample that favours compounds with a hit; in the whole collection about 6.9% have one here.
BAZ2B block: qHTS Assay for Inhibitors of BAZ2B | AlphaScreen BAZ2B-H3K14Ac peptide displacement | 360,000 tested, 4.4% active | Bromodomain adjacent to zinc finger domain protein 2B (Homo sapiens), Q9UIF8 | AID 504333, 2011 | Potency, µM (series often up to 114 µM), without a hit: at the top dose activity change, negative = inhibition, most hits filed as inhibitors; further: on the % scale 0 is the no-effect control and ±100 the full control effect; nearly all actives have a fitted effect of over 60% in size
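AlphaScreen displacement of biotin-H3(5-23)K14Ac peptide (50 nM final) from BAZ2B (50 nM final) in PBS pH 7.4, 0.01% Tween-20; complex preformed 30 min RT, then compounds (top 110 uM) 30 min RT, beads 20 min dark.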
PLK1 PBD block: qHTS for Inhibitors of PLK1-PDB (polo-like kinase 1 - polo-box domain): Primary Screen. AID 720504, 2013. Serine/threonine-protein kinase PLK1 (Homo sapiens), P53350. Potency, µM, for inactives: max response, negative = inhibition, usual class: inhibitors. 360,000 tested, 2.8% active. Plk1 PBD binding of FITC phosphopeptide, fluorescence polarization; further: series mostly up to about 57 µM; on the % scale 0 is the no-effect control and ±100 the full control effect; nearly all actives have a fitted effect of over 65% in size
HP1b chromo inh: HTS for Inhibitors of HP1-beta Chromodomain Interactions with Methylated Histone Tails | Chromobox protein homolog 1 (Homo sapiens), P83916 | AlphaScreen HP1-beta / biotin-H3K9me3 peptide binding | Potency, µM (top dose mostly 114 µM), inactives show top-dose activity change, negative = inhibition, most hits filed as inhibitors | 390,000 tested, 0.56% active; further: nearly all actives have a fitted effect of over 70% in size
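HP1-beta protein (50 nM final) preincubated 30 min at room temperature with biotinylated H3(1-18)K9me3 peptide (50 nM) in PBS pH 7.4, 0.01% Tween-20, then compound added for 30 min. AlphaScreen streptavidin donor/nickel chelate acceptor beads (10 ug/mL final), 30 min dark, luminescence read.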
L3MBTL1 block: qHTS Assay for the Inhibitors of L3MBTL1; AID 485360, 2010; 230,000 tested, 0.66% active; Lethal(3)malignant brain tumor-like protein 1 (Homo sapiens), Q9Y468; AlphaScreen L3MBTL1–H3K9me1 peptide binding; Potency, µM (series often up to 57.1 µM), inactives show top-dose activity, negative = inhibition, hits mostly inhibitors; further: on the % scale 0 is the no-effect control and ±100 the full control effect; nearly all actives have a fitted effect of over 60% in size
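AlphaScreen proximity signal between nickel-chelate acceptor and streptavidin donor beads (final 10 ug/mL) reports binding of 50 nM L3MBTL1 to 75 nM biotin-H3 K9me1 peptide; complex incubated with compounds 30 min at room temperature; cefsulodin titration as control.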
JMJD2A Tudor inh: qHTS Assay for Inhibitors of JMJD2A-Tudor Domain; AlphaScreen JMJD2A-Tudor / H3K4me3 peptide binding; Potency, µM (highest dose often 114 µM), inactives show top-dose activity change, negative = inhibition, usual class: inhibitors; 390,000 tested, 4.4% active; AID 504339, 2011; further: on the % scale 0 is the no-effect control and ±100 the full control effect; nearly all actives have a fitted effect of over 50% in size
VDR inhibitor: Inhibitors of the vitamin D receptor (VDR): qHTS; Vitamin D3 receptor (Homo sapiens), P11473; 400,000 tested, 0.93% active; VDR-SRC2-3 peptide fluorescence polarization, 2 h; Potency, µM, inactives show max response, negative = inhibition, most hits filed as inhibitors; AID 504847, 2011; further: on the % scale 0 is the no-effect control and ±100 the full control effect
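After 23 nl compound addition and a short centrifugation, plates sat for 2 hours at ambient temperature; polarization of fluorescence then indicated loss of VDR binding to peptide SRC2-3.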
Active calls of the source: *; [ ] = another dose, or the depositor's remark. The call rests on the fitted dose curve; in most records, active means well fitted curve in the direction sought with a large enough effect; inconclusive means small, poorly fitted or top-dose-only effect, or another doubt; inactive means no such curve, though single readings can be large; an effect the other way counts as inactive or inconclusive. Potency means the concentration at half of the fitted maximal effect.

CCOC(=O)/C=C(\C)Sc1cc(O)c2ccccc2c1O was read as BAZ2B block 28µM*, PLK1 PBD block 11µM*, HP1b chromo inh 7.9µM*, L3MBTL1 block inconclusive, JMJD2A Tudor inh 7.9µM* and VDR inhibitor 20µM*.
Screening O=C(NCc1ccc(F)cc1)c1ccc2c(c1)N(Cc1ccc(F)cc1Cl)C(=O)CS2 returned BAZ2B block 1%, HP1b chromo inh 23%, JMJD2A Tudor inh 10% and VDR inhibitor -14%.
CCOc1ccc(/C=N/NC(=O)CN2CCSCC2)cc1 was read as BAZ2B block 50µM*, PLK1 PBD block -3%, HP1b chromo inh inconclusive, L3MBTL1 block -4%, JMJD2A Tudor inh 2µM* and VDR inhibitor -5%.
COC(=O)NCC12CC3CC(C1)CC(CNC(=O)OC)(C3)C2 was read as BAZ2B block -5%, PLK1 PBD block 12µM*, HP1b chromo inh -18%, L3MBTL1 block 1%, JMJD2A Tudor inh -8%[57.1 µM] and VDR inhibitor -3%.
CCOc1ccc(S(=O)(=O)N2CCN(Cc3ccc4c(c3)OCO4)CC2)cc1OCC was read as BAZ2B block -28%, PLK1 PBD block 2%, HP1b chromo inh 22%, JMJD2A Tudor inh -23% and VDR inhibitor 10%.
Screening Cc1cc(C)nc(SCC(=O)c2ccc(O)c(O)c2)n1 returned BAZ2B block inconclusive, PLK1 PBD block -12%, HP1b chromo inh 20%, JMJD2A Tudor inh 13µM* and VDR inhibitor 8%.
CCN1CCN(c2ncc3c(n2)CCN(Cc2cc(F)cc(F)c2)C3)CC1 was read as BAZ2B block 50µM*, HP1b chromo inh -5%, JMJD2A Tudor inh 79µM* and VDR inhibitor 0%.
For COc1cc(-c2oc3cc(O)cc(O)c3c(=O)c2O[C@@H]2O[C@H](CO)[C@@H](O)[C@H](O)[C@H]2O)ccc1O the results were VDR inhibitor -4%.
CCOC(=O)C1=CN(Cc2cccc(F)c2)S(=O)(=O)N(CC)C1c1ccc(C(F)(F)F)cc1 (stereo not drawn) was read as PLK1 PBD block -15%, HP1b chromo inh 21%, L3MBTL1 block 3%, JMJD2A Tudor inh -16% and VDR inhibitor -22%.
`CCN(C(=O)c1ccc2c(=O)n3c(nc2c1)CCCCC3)c1ccc(F)cc1` gave BAZ2B block -3%, PLK1 PBD block -10%, HP1b chromo inh 26%, JMJD2A Tudor inh -11% and VDR inhibitor 7%.
`CCOC(=O)c1c(NC(=O)C2CCCO2)sc(C)c1C` (stereo not drawn) gave BAZ2B block -4%, PLK1 PBD block -8%, HP1b chromo inh 18%, L3MBTL1 block 17%, JMJD2A Tudor inh -16% and VDR inhibitor 4%.
COc1ccc(-c2nnc(SCC(=O)O)n2Cc2ccccc2)cc1 was read as BAZ2B block 11%, PLK1 PBD block 3%, HP1b chromo inh 36%, L3MBTL1 block 3%, JMJD2A Tudor inh -21% and VDR inhibitor -5%.
`CCC(Sc1nnc2c(n1)[nH]c1ccccc12)C(=O)Nc1nnc(C(C)C)s1` (stereo not drawn) gave BAZ2B block -9%, HP1b chromo inh 21%, JMJD2A Tudor inh -6% and VDR inhibitor 6%.
For COc1cccc(C(=O)Nc2ccc3c(c2)C(=O)c2ccccc2C3=O)c1 the results were BAZ2B block -36%, PLK1 PBD block 27µM*, HP1b chromo inh -12%, L3MBTL1 block 1%, JMJD2A Tudor inh 18µM* and VDR inhibitor -15%.
Screening CCOCCn1c(N2CCCC2)nc2c1c(=O)[nH]c(=O)n2C returned BAZ2B block 56µM*, PLK1 PBD block -14%, HP1b chromo inh 18%, L3MBTL1 block -3%[2.29 µM], JMJD2A Tudor inh -6% and VDR inhibitor -9%.
For COCc1cc(N2CCCCC2)nc(-c2ccccc2)n1 the results were BAZ2B block 50%, PLK1 PBD block 27µM*, HP1b chromo inh 18%, L3MBTL1 block 7%, JMJD2A Tudor inh 20µM* and VDR inhibitor inconclusive.
For CCOC(=O)C1=C(C)N=c2s/c(=C\c3ccc(OCC(=O)O)cc3)c(=O)n2C1c1ccccc1OC (stereo not drawn) the results were BAZ2B block 79µM*, PLK1 PBD block -11%, HP1b chromo inh -19%, JMJD2A Tudor inh 89µM* and VDR inhibitor inconclusive.
For COc1ccc(-c2cc(OC(=O)c3cccc(Cl)c3)c3c(C)oc(C)c3c(=O)c2)cc1 the results were BAZ2B block 50µM*, HP1b chromo inh 1%, JMJD2A Tudor inh inconclusive and VDR inhibitor inconclusive.
For O=C(COCc1cc(-c2ccc3c(c2)OCO3)on1)NCc1ccc(F)cc1 the results were BAZ2B block 0%, HP1b chromo inh 25%, JMJD2A Tudor inh 5% and VDR inhibitor 15%.
CCOC(=O)c1ccc2ncc(C(=O)OCC)c(Nc3ccc(N4CCOCC4)cc3)c2c1 was read as BAZ2B block 14µM*, PLK1 PBD block 4%, HP1b chromo inh inconclusive, L3MBTL1 block inconclusive, JMJD2A Tudor inh 40µM* and VDR inhibitor -2%.
For COc1cc2c3c(c1)C(C)CC(C)(C)N3C(=O)C2=O (stereo not drawn) the results were BAZ2B block inconclusive, PLK1 PBD block -18%, HP1b chromo inh inconclusive, L3MBTL1 block -17%, JMJD2A Tudor inh inconclusive and VDR inhibitor -26%.
Screening COc1ccc(CNS(=O)(=O)c2ccc(F)cc2Br)cc1 returned PLK1 PBD block -19%, HP1b chromo inh 19%, JMJD2A Tudor inh -8% and VDR inhibitor 25%.
`COc1ccc([C@@H]2CC=C(C(=O)O)[C@H](c3ccc(C(C)(C)C)cc3)N2S(=O)(=O)c2ccc(C)cc2)cc1OC` gave PLK1 PBD block 0%, HP1b chromo inh -8%, L3MBTL1 block 1%, JMJD2A Tudor inh -25% and VDR inhibitor 14%.
`COc1cc(/C=C2/SC(=O)NC2=O)ccc1OCc1ccccc1` gave BAZ2B block inconclusive, PLK1 PBD block inconclusive, HP1b chromo inh -3%, L3MBTL1 block 3%, JMJD2A Tudor inh inconclusive and VDR inhibitor 16%.
Screening C#CCOCCOCCOCCNc1nc(N2CCN(C(=O)[C@H](CCCCN)n3cc([C@@H](N)[C@H](C)CC)nn3)CC2)nc(N2CCN(C(=O)[C@H](CCC(=O)O)n3cc([C@@H](N)CCSC)nn3)CC2)n1 returned PLK1 PBD block -7%, HP1b chromo inh 16%, L3MBTL1 block 1%, JMJD2A Tudor inh 79µM* and VDR inhibitor -1%.
Screening COc1ccc([N+](=O)[O-])cc1NCc1ccccc1C returned BAZ2B block -1%, PLK1 PBD block 2%, HP1b chromo inh 75%, L3MBTL1 block 20%, JMJD2A Tudor inh 32µM* and VDR inhibitor -11%.
`O=C(CSc1nc2ccccc2c(=O)[nH]1)c1ccc(O)c(O)c1` gave BAZ2B block -8%, PLK1 PBD block -17%, HP1b chromo inh -58%, L3MBTL1 block -5%[11.4 µM], JMJD2A Tudor inh 56µM* and VDR inhibitor 10%.
Screening Cc1c(NC(=O)c2ccccc2F)cccc1-c1nc2cccnc2s1 returned BAZ2B block -33%, HP1b chromo inh 15%, JMJD2A Tudor inh inconclusive and VDR inhibitor 16%.

Compound activity from PubChem.
